This is an account of results in PubChem BioAssay (EPA / NIEHS).

Active and inactive are the calls of the source. Rule for the calls: active = hit-call score of the fitted dose curve at least 0.9, where 1 is the maximum; inactive = score below 0.9.

Conditions in all cases: mRNA level, 48 h; actives raise or lower the signal
Read-out in assay [1]: Cyclin D2 (CCND2), CCND2 (gene 894)
The assay can be described thus: LTEA_HepaRG_CCND2: Life Technologies and Expression Analysis (LTEA) Assay for Cyclin D2 (CCND2) using HepaRG (AID 2283449).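 Note: CCND2 transcript measured by TaqMan qRT-PCR and normalised to three housekeeping genes.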 In outline: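 HepaRG, 48 h dosing, 8-pt half-log curve from 100 uM, 0.5% DMSO; duplicate wells. Readout: CCND2 transcript by microfluidic qRT-PCR, housekeeping-normalised; bidirectional fit vs DMSO baseline.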

Read-out in assay [2]: Cyclin Dependent Kinase Inhibitor 1A (CDKN1A), CDKN1A (gene 1026)
As to the kind of experiment: LTEA_HepaRG_CDKN1A: Life Technologies and Expression Analysis (LTEA) Assay for Cyclin Dependent Kinase Inhibitor 1A (CDKN1A) using HepaRG (AID 2283450). In outline:
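Read-out is CDKN1A mRNA by TaqMan qRT-PCR, normalized to three housekeeping genes and fitted in both directions against the DMSO baseline. Human HepaRG cells were treated 48 h with test chemicals up to 100 uM in half-log steps, 0.5% DMSO.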

Read-out in assay [3]: Cyclin D1 (CCND1), CCND1 (gene 595)
As to the kind of experiment: LTEA_HepaRG_CCND1: Life Technologies and Expression Analysis (LTEA) Assay for Cyclin D1 (CCND1) using HepaRG (AID 2283451). A digest of the protocol: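 HepaRG plated 48 h, medium switched to serum-free induction medium, chemicals added in duplicate (top 100 uM, half-log steps, 0.5% DMSO) for 48 h, cells lysed, RNA measured by TaqMan qRT-PCR.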

Read-out in assay [4]: catalase (CAT), CAT (gene 847)
The assay can be described thus: LTEA_HepaRG_CAT: Life Technologies and Expression Analysis (LTEA) Assay for catalase (CAT) using HepaRG (AID 2283452). A digest of the protocol: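 HepaRG cells in serum-free induction medium, 0.5% DMSO vehicle, exposed 48 h in duplicate over 8 half-log concentrations from 100 uM. CAT mRNA measured by qRT-PCR, normalized to ACTB, GAPDH, POLR2A; bidirectional fit versus DMSO.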

Read-out in assay [5]: flavin-containing dimethylaniline monooxygenases 3 (FMO3), FMO3 (gene 2328)
The assay can be described thus: LTEA_HepaRG_FMO3: Life Technologies and Expression Analysis (LTEA) Assay for flavin-containing dimethylaniline monooxygenases 3 (FMO3) using HepaRG (AID 2283453). A digest of the protocol:
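Eight-point concentration-response in serum-free HepaRG cultures (top 100 uM, 0.5% DMSO, 48 h). Read-out: FMO3 mRNA level normalized to three endogenous control genes, fitted bidirectionally versus vehicle.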

Read-out in assay [6]: Cytochrome P450 (CYP1A1), CYP1A1 (gene 1543)
As to the kind of experiment: LTEA_HepaRG_CYP1A1: Life Technologies and Expression Analysis (LTEA) Assay for Cytochrome P450 (CYP1A1) using HepaRG (AID 2283454). A digest of the protocol: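 HepaRG, 48 h post-plating switched to serum-free induction medium; 8-pt conc-response (top 100 uM, half-log, 0.5% DMSO), duplicates, 48 h. Lysis in RLT, TaqMan qRT-PCR for CYP1A1; gain or loss vs DMSO.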

Read-out in assay [7]: CFLAR gene, CFLAR (gene 8837)
The assay can be described thus: LTEA_HepaRG_CFLAR: Life Technologies and Expression Analysis (LTEA) Assay for CFLAR gene using HepaRG (AID 2283455). A digest of the protocol:
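qRT-PCR read-out (Fluidigm/TaqMan) of CFLAR mRNA, normalized to three housekeeping genes, in differentiated human HepaRG cells after 48 h chemical exposure; 8-point half-log series from 100 uM in 0.5% DMSO; bidirectional curve fitting versus DMSO.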

Read-out in assay [8]: Forkhead box O1 (FOXO1), FOXO1 (gene 2308)
The assay can be described thus: LTEA_HepaRG_FOXO1: Life Technologies and Expression Analysis (LTEA) Assay for Forkhead box O1 (FOXO1) using HepaRG (AID 2283456). In outline: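 HepaRG, 48 h exposure, 8-pt half-log series from 100 uM in 0.5% DMSO, duplicates; Fluidigm qRT-PCR mRNA, housekeeping-normalised; bidirectional fit vs DMSO baseline.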

Read-out in assay [9]: growth arrest and DNA damage 45 (GADD45A), GADD45A (gene 1647)
The assay can be described thus: LTEA_HepaRG_GADD45A: Life Technologies and Expression Analysis (LTEA) Assay for growth arrest and DNA damage 45 (GADD45A) using HepaRG (AID 2283458). A digest of the protocol:
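HepaRG, 48 h exposure, 8 conc. (top 100 uM, half-log steps), 0.5% DMSO vehicle, duplicates. Read-out: qRT-PCR mRNA level, housekeeping-normalized (ACTB/GAPDH/POLR2A). Curves fit bidirectionally vs DMSO baseline.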

Read-out in assay [10]: Forkhead box O3 (FOXO3), FOXO3 (gene 2309)
As to the kind of experiment: LTEA_HepaRG_FOXO3: Life Technologies and Expression Analysis (LTEA) Assay for Forkhead box O3 (FOXO3) using HepaRG (AID 2283459). In outline: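 qRT-PCR readout of FOXO3 transcript, normalized to three housekeeping genes (ACTB, GAPDH, POLR2A); gain or loss fitted against 0.5% DMSO vehicle. HepaRG cells, 48 h chemical exposure, 8-point half-log series, top 100 uM.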

Read-out in assay [11]: ABC Transporter (ABCB1), ABCB1 (gene 5243)
As to the kind of experiment: LTEA_HepaRG_ABCB1: Life Technologies and Expression Analysis (LTEA) Assay for ABC Transporter (ABCB1) using HepaRG (AID 2283460). In outline:
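HepaRG, 48 h exposure, 8-pt half-log series from 100 uM, 0.5% DMSO vehicle, duplicates. Readout: ABCB1 transcript by Fluidigm TaqMan qRT-PCR, housekeeping-normalized; bidirectional curve fit vs DMSO baseline.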

Read-out in assay [12]: growth arrest and DNA damage 45 (GADD45B), GADD45B (gene 4616)
As to the kind of experiment: LTEA_HepaRG_GADD45B: Life Technologies and Expression Analysis (LTEA) Assay for growth arrest and DNA damage 45 (GADD45B) using HepaRG (AID 2283461). In outline:
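HepaRG, ~100,000 cells/well, 48 h plating; serum-free induction medium; cpd 100 uM top, half-log x8, 0.5% DMSO, duplicate, 48 h; lysis in RLT, RNA isolation, qRT-PCR; norm ACTB/GAPDH/POLR2A; bidirectional fit vs DMSO.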

Read-out in assay [13]: ABC Transporter (ABCC3), ABCC3 (gene 8714)
As to the kind of experiment: LTEA_HepaRG_ABCC3: Life Technologies and Expression Analysis (LTEA) Assay for ABC Transporter (ABCC3) using HepaRG (AID 2283462). In outline: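 Human HepaRG, 48 h dosing, 8-pt half-log series from 100 uM, 0.5% DMSO vehicle, duplicates. ABCC3 mRNA by TaqMan qRT-PCR, housekeeping-normalized; bidirectional curve fit vs DMSO.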

Read-out in assay [14]: ABC Transporter (ABCB11), ABCB11 (gene 8647)
As to the kind of experiment: LTEA_HepaRG_ABCB11: Life Technologies and Expression Analysis (LTEA) Assay for ABC Transporter (ABCB11) using HepaRG (AID 2283463). A digest of the protocol: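 HepaRG, 48 h exposure, 8-pt half-log CRC top 100 uM, 0.5% DMSO vehicle, duplicates. Readout: TaqMan qRT-PCR of ABCB11 mRNA, housekeeping-normalized (ACTB/GAPDH/POLR2A). Bidirectional fit vs DMSO baseline.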

Read-out in assay [15]: ABC Transporter (ABCC2), ABCC2 (gene 1244)
The assay can be described thus: LTEA_HepaRG_ABCC2: Life Technologies and Expression Analysis (LTEA) Assay for ABC Transporter (ABCC2) using HepaRG (AID 2283464). In outline: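 HepaRG, 48 h post-plating; serum-free induction medium; cpd 8-pt, 100 uM top, half-log, 0.5% DMSO, duplicate, 48 h. Readout: ABCC2 mRNA by qRT-PCR, norm. ACTB/GAPDH/POLR2A. Bidirectional fit vs DMSO baseline.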

Read-out in assay [16]: Broad substrate specificity ATP-binding cassette transporter ABCG2 (Homo sapiens) (UniProt Q9UNQ0)
As to the kind of experiment: LTEA_HepaRG_ABCG2: Life Technologies and Expression Analysis (LTEA) Assay for ABC Transporter (ABCG2) using HepaRG (AID 2283465). A digest of the protocol: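 HepaRG, 48 h exposure, 8-pt half-log series from 100 uM, 0.5% DMSO vehicle, duplicates. Readout: ABCG2 transcript by qRT-PCR (Fluidigm array), housekeeping-normalized; bidirectional curve fit relative to DMSO baseline.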

Read-out in assay [17]: ATP-citrate lyase (ACLY), ACLY (gene 47)
As to the kind of experiment: LTEA_HepaRG_ACLY: Life Technologies and Expression Analysis (LTEA) Assay for ATP-citrate lyase (ACLY) using HepaRG (AID 2283466). In outline:
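qRT-PCR readout of ACLY transcript after 48 h chemical treatment of HepaRG cells; expression normalized to three housekeeping genes. Eight-point half-log series, highest 100 uM, 0.5% DMSO vehicle. Gain or loss fitted against DMSO baseline.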

Read-out in assay [18]: Peroxisomal acyl-coenzyme A oxidase 1 (ACOX1) gene, ACOX1 (gene 51)
As to the kind of experiment: LTEA_HepaRG_ACOX1: Life Technologies and Expression Analysis (LTEA) Assay for Peroxisomal acyl-coenzyme A oxidase 1 (ACOX1) gene using HepaRG (AID 2283467). In outline: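 HepaRG, 48 h chemical exposure, 8-pt half-log series from 100 uM top, 0.5% DMSO vehicle, duplicates. Readout: ACOX1 mRNA by Fluidigm qRT-PCR, housekeeping-normalized; bidirectional fit vs DMSO baseline.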

Read-out in assay [19]: Alkaline Phosphatase, Placental (ALPP) gene, ALPP (gene 250)
As to the kind of experiment: LTEA_HepaRG_ALPP: Life Technologies and Expression Analysis (LTEA) Assay for Alkaline Phosphatase, Placental (ALPP) gene using HepaRG (AID 2283468). In outline:
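HepaRG, 48 h plating then 48 h dosing, serum-free induction medium, 0.5% DMSO. 8 conc, half-log, max 100 uM, duplicates. Endpoint: ALPP transcript by qRT-PCR, housekeeping-normalized; gain or loss fitted vs DMSO.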

Broad substrate specificity ATP-binding cassette transporter ABCG2 (Homo sapiens), sequence (Q9UNQ0 whole entry, looked up): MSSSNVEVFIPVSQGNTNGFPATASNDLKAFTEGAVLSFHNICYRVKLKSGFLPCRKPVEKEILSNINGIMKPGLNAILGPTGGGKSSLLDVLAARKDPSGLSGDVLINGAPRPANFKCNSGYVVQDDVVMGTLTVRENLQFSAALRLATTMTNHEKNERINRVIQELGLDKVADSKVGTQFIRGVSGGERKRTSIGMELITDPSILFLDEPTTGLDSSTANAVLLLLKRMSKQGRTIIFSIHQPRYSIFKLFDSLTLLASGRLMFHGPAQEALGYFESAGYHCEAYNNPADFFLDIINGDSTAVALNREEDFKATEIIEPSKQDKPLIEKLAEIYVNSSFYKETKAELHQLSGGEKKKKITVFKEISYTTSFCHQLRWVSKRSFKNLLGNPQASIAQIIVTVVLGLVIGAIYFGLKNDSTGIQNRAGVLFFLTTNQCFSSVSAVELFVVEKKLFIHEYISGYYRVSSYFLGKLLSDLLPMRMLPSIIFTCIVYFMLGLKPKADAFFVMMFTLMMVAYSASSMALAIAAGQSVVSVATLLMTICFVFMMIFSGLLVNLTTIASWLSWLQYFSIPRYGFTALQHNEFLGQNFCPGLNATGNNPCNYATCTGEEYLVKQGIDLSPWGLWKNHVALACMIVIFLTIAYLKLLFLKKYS

For `CCCCCCC(C)OC(=O)COc1nc(F)c(Cl)c(N)c1Cl` (configuration not stated), the compound was called inactive in assay [1], in assay [2], in assay [3], in assay [4], in assay [5] and in [6]. Moreover, the compound was classed as inactive in assay [7], in assay [8], in [9], in assay [10], in assay [11] and in [12]. For the same compound, the outcome in assay [13], in assay [14], in assay [15], in assay [16], in assay [17] and in assay [18] was inactive. For the same compound, in assay [19], the compound was called inactive.
As usually defined, the AC50 is the midpoint of the concentration-response curve, whichever way the signal moves. Consider `C#C[C@]1(O)CC[C@H]2[C@@H]3CCC4=CC(=O)CC[C@@H]4[C@H]3CC[C@@]21CC`, for which the outcome in [1], in [2], in assay [3], in [4], in assay [5] and in assay [6] was inactive. Also, the outcome in assay [7], in assay [8], in [9], in assay [10], in [12] and in assay [13] was inactive. The outcome in assay [15], in [16], in assay [17], in [18] and in assay [19] was inactive. Also, the AC50 in assay [11] was 156 nM (active); in assay [14], 36.5 nM (active).
On to `COC(=O)c1ccc(I)cc1S(=O)(=O)NC(=O)Nc1nc(C)nc(OC)n1`, for which the compound was classed as inactive in assay [1], in assay [2], in assay [3], in assay [4], in [5] and in [7]. Also, the result in [8], in assay [9], in assay [10], in [11], in assay [12] and in [13] was inactive. Further, the compound was classed as inactive in [14], in assay [15], in [16], in [17], in [18] and in [19]. For the same compound, the AC50 in assay [6] is 62400 nM (active).
